The list is not random: actives were taken first. Their share in the collection is about 1.3%.
PME-1 primary = PME-1 inhibitors via competitive probe labeling, primary screen, biochemical, fluorescence polarization, FP-Rh probe, HTS | Protein phosphatase methylesterase 1 (Homo sapiens), Q9Y570 | recombinant PME-1 | inhibition, % at 5.9 µM | 0.53% of 320,000 active | AID 2130, 2009;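 active = inhibition above the campaign mean of all compounds plus 3 SD, cut at about 26% in these data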;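 note: competitive labeling of PME-1 active site by serine hydrolase directed probe; inhibitors block probe labeling so polarization falls and inhibition rises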
Target sequence (Q9Y570 whole entry, looked up): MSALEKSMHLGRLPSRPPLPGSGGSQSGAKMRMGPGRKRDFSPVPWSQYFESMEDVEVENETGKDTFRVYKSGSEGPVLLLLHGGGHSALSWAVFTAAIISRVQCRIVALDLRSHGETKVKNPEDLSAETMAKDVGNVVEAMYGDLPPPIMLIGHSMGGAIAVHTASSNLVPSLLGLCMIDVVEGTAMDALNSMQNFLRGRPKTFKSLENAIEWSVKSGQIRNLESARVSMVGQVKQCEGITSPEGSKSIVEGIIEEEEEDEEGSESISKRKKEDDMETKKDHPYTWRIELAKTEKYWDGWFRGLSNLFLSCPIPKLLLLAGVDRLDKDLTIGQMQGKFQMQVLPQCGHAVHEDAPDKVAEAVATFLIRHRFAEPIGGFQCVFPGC
LYPLA2 inh = LYPLA2 inhibitors, primary screen, counter-screen for PME1 inhibitor project, biochemical, fluorescence polarization, FP-Rh probe ABPP; inhibition, % at 5.9 µM; recombinant LYPLA2; AID 2177, 2009; 0.38% of 320,000 active;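 active = inhibition above the screen-wide mean plus 3 SD, limit set per campaign, cut at about 26% in these data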
Target sequence (O95372 whole entry, looked up): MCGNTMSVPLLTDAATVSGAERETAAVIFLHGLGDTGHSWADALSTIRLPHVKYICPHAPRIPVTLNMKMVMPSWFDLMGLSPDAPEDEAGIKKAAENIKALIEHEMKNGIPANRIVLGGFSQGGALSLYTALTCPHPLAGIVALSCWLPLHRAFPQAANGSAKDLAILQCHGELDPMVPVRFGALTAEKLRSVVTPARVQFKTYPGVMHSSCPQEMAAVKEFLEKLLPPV
LYPLA1 counter = LYPLA1 inhibitors, primary screen, counter-screen for PME1 inhibitor project, biochemical, fluorescence polarization, FP-Rh probe ABPP; Acyl-protein thioesterase 1 (Homo sapiens), O75608; recombinant LYPLA1; inhibition, % at 5.9 µM; 0.16% of 320,000 active;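 active = inhibition above the mean of all tested compounds plus 3 SD, set per campaign, cut at about 14% in these data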;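 note: inhibitors block serine hydrolase probe labeling of LYPLA1 so polarization falls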
PREPL inh = PREPL enzyme inhibitors, primary screen, biochemical, fluorescence polarization. 0.68% of 320,000 active. recombinant PREPL, fluorescence polarization activity-based probe. AID 2751, 2010. inhibition, % at 5.96 µM; in the data active = inhibition above about 43%
Fam108B counter = mouse Fam108B serine hydrolase inhibitors, primary screen, counter-screen for RBBP9 inhibitor project, biochemical, fluorescence polarization; recombinant Fam108B, FP-Rh probe fluorescence polarization; inhibition, % at 9.51 µM; 0.33% of 300,000 active;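 active = inhibition above the screen mean inhibition plus 3 SD, computed separately per campaign, cut at about 18% in these data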;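 note: inhibitors lower polarization as less probe binds the enzyme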
LYPLA2 conf = LYPLA2 inhibitors, retest, confirmation, counter-screen for PME1 inhibitor project, biochemical, fluorescence polarization, FP-Rh probe ABPP; shares compounds with LYPLA2 inh; recombinant LYPLA2; inhibition, % at 5.9 µM; 72% of 1,100 active; AID 2232, 2010;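 active = mean inhibition across replicates above the hit cutoff set in the primary screen, cut at about 26% in these data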;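 note: blocked labeling of the enzyme by serine hydrolase FP-Rh probe lowers polarization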
LYPLA2 ABPP = LYPLA2 inhibitors in proteome, late-stage follow-up, gel-based competitive ABPP, fluorescence, assay provider. shares compounds with LYPLA2 inh. rhLYPLA2 in mouse brain proteome, gel ABPP FP-Rh. inhibition, % at 20 µM. 30% of 150 active. AID 652029, 2013;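 active = inhibition of LYPLA2 enzyme probe labeling above about 50%, limit read from the data; inactive = inhibition below that limit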;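 note: loss of FP-Rh probe labeling of the LYPLA2 gel band measured as band density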
Numbers stand for hits; n = inactive; x = no result shown.

SMILES	PME-1 primary	LYPLA2 inh	LYPLA1 counter	PREPL inh	Fam108B counter	LYPLA2 conf	others
Cc1ccc2nc(NCc3ccco3)c(C=NCc3ccco3)c(=O)n2c1	n	32	n	n	n	n
Fc1ccc(C(CCNCc2ccccn2)c2ccc(Cl)cc2)cc1 (configuration not stated)	n	n	n	n	n	x
O=[N+]([O-])c1ccccc1/C=C\C=N\N1CCN(c2ccccc2)CC1	n	40.0	n	n	n	36.1
O=C(NCC1CCN(c2ccc(S(=O)(=O)N3CCOCC3)cc2)CC1)c1cccc(Cl)c1	n	31.7	n	n	n	30.7
O=C(N/N=C/c1sc(N2CCOCC2)nc1-c1ccccc1)c1ccccc1Cl	n	n	n	n	n	x
CN(CC(=O)Nc1ccc(N2CCOCC2)cc1)CC(=O)Nc1ccc(C(F)(F)F)cc1	n	n	n	n	n	x
COCCNC(=O)c1sc2ncn(CC(=O)Nc3ccc(C)c(Cl)c3)c(=O)c2c1C	n	50.0	n	n	n	47.4
O=C(CN1C(=O)CSc2ncccc21)Nc1cccc(Cl)c1	n	61.9	n	n	n	67.0	LYPLA2 ABPP=n
c1ccc(CCNc2nc(-c3ccncc3)cs2)cc1	n	n	n	n	n	x
Clc1ccc(Oc2cccc(/C=N/n3cnnc3)c2)cc1	n	37	n	n	n	32
COc1cc(NC(=O)CN2C(=O)CSc3ccc(S(=O)(=O)N4CCCC4)cc32)cc(OC)c1	n	28.0	n	n	n	n
CCC(CC)C(=O)N1N=C(c2ccc(NS(C)(=O)=O)cc2)CC1c1ccc(C)cc1 (configuration not stated)	n	n	n	n	n	x
O=C(CN1CCN(c2ccc(O)cc2)CC1)Nc1ccc2c(c1)OCCCO2	n	n	n	n	x	x
O=C(c1cc(-c2ccccc2O)on1)N1CCCCCC1	n	n	n	n	n	x
Oc1ccc(CNc2ccccc2F)c2cccnc12	n	n	n	n	n	x
Cc1c(C(=O)N2CCN(c3ncccn3)CC2)oc2ccc(Cl)cc12	n	n	n	n	x	x
O=C1NC(c2ccc(Cl)cc2)=COc2ccccc21	n	36.4	n	n	n	29.5
CC1CCCCN1C(=O)Cn1c(=O)oc2cc(S(=O)(=O)N3CCCC3)ccc21 (configuration not stated)	n	n	n	n	n	x
O=C(C1CCN(S(=O)(=O)c2ccccc2)CC1)N1CCN(c2ccccc2)CC1	n	n	n	n	n	x
CCCCCC1CC(CC(=O)Nc2ccc([N+](=O)[O-])cc2)OC1=O (configuration not stated)	n	34.6	n	n	n	36.8
O=[N+]([O-])c1ccc(Oc2ccc(-c3nnco3)cc2)c(Cl)c1	n	32.5	n	n	n	n
CCN(CC)C(=O)CSc1nc2cc3c(cc2c(=O)n1Cc1ccc2c(c1)OCO2)OCO3	n	n	n	n	n	x
COc1ccc(CNC(=O)c2ccc(N3CCC4(CC3)CC(c3ccc(Cl)cc3)=NO4)c(N)c2)cc1	n	40.1	n	n	n	40.8
O=C(C1CCN(S(=O)(=O)c2cccc3nsnc23)CC1)N1CC=C(c2ccccc2)CC1	n	n	n	n	n	x
COC(=O)CNC(=O)c1sc2ncn(CC(=O)Nc3ccc(C)c(Cl)c3)c(=O)c2c1C	n	39.5	n	n	n	46.1
SMILES	PME-1 primary	LYPLA2 inh	LYPLA1 counter	PREPL inh	Fam108B counter	LYPLA2 conf	others
COc1ccccc1Nc1nc(-c2cccc(N3C(=O)c4ccccc4C3=O)c2)cs1	n	n	n	n	n	x
O=C(C1CCN(S(=O)(=O)c2cccnc2)CC1)N1CCN(c2ccc(Cl)cc2)CC1	n	38	n	n	n	42
COc1ccc(CCNC(=O)c2cc3c(=O)n4ccccc4nc3n(CCN3CCOCC3)c2=N)cc1	n	n	n	n	n	x
S=C(NCCCN1CCOCC1)Nc1ccc(Cl)cc1	n	27	n	n	n	n
Cc1ccc2oc(=O)c(-c3ccc(O)cc3)c(C)c2c1	n	n	n	n	x	x
O=C(C1CCC(CNS(=O)(=O)c2cccc3nsnc23)CC1)N1CC=C(c2ccccc2)CC1 (configuration not stated)	n	42.0	n	n	n	41.0
O=[N+]([O-])c1cccnc1SCc1ccccc1	n	37.7	n	n	n	48.7
O=C(OCc1csc(-c2ccccc2)n1)c1ccccc1O	n	n	n	n	n	x
Cc1ccc(Cl)cc1N1CCN(C(=O)CCCn2c(=O)c3cccn3c3cccnc32)CC1	n	38.4	n	n	n	33.7
CN1C(c2ccccc2)CCOS1(=O)=O (configuration not stated)	n	n	n	n	n	x
O=C(Nc1cc(-c2nc3ncccc3o2)ccc1Cl)c1ccc([N+](=O)[O-])o1	n	n	n	n	n	x
COc1ccc(Cn2c(O)c(C=Nc3ccccc3C(=O)O)c3ccccc3c2=O)cc1	n	n	n	n	n	x
COc1ccc(OCC(=O)Nc2ccc(NC(=O)c3ccccc3Cl)c(OC)c2)cc1	n	35.5	n	n	n	34.1
COc1ccc2c(c1)C(=O)[C@@H](O)[C@H](c1ccc(OC)c(Br)c1)O2	n	70	n	n	n	70	LYPLA2 ABPP=63
Cc1ccc(S(=O)(=O)Nc2cccc(-n3cnnn3)c2)cc1C(=O)O	n	33	n	n	n	n
N#Cc1cc([N+](=O)[O-])ccc1Oc1ccc(-c2nnco2)cc1	n	29.8	n	n	n	n
COc1cccc(CNC(=O)C2CCC(CNS(=O)(=O)c3cccc4nsnc34)CC2)c1 (configuration not stated)	n	26.4	n	n	n	46.1
O=C(c1ccncc1)c1ccc(N2CCN(C3CC(=O)N(Cc4ccccc4)C3=O)CC2)cc1 (configuration not stated)	n	27.7	n	n	n	n
O=[N+]([O-])c1cc(-c2nnc(-c3ccccc3)o2)ccc1Oc1ccc(Cl)cc1	n	n	n	n	n	x
COC(=O)c1cc(NC(=O)c2ccccc2)c(=O)oc1C	n	27.1	n	n	n	n
O=C(C[n+]1ccc(C(=O)N/N=C/c2ccc(O)cc2)cc1)c1ccccc1	n	n	n	n	n	x
COc1cccc(NC(=O)CN2C(=O)COc3ccc(C)cc32)c1	n	31.4	n	n	n	28.5

Screens from PubChem BioAssay.
